The panel holds about 83,000 compounds, 20% with a hit somewhere; the sample as a whole holds those more often.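 Note: values are percent growth. 100 is the growth of untreated cells, values between 100 and 0 indicate rising inhibition; between -100 and 0 indicates cell death.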 Activity calls are given as the source filed them. Rule for the calls: active = growth percent below 10; inactive = the rest.
Assays:
Assay in all cases: NCI-60 one-dose screen, 48 h (100 = growth as untreated, 0 = no growth, -100 = all killed)
Conditions in all cases: 10 µM unless noted
DU-145 prostate = tested on: DU-145 prostate
K-562 leukemia = tested on: K-562 leukemia
MALME-3M melanoma = tested on: MALME-3M melanoma
MDA-MB-231 breast = tested on: MDA-MB-231 breast
RXF 393 renal = tested on: RXF 393 renal
SF-268 CNS = tested on: SF-268 CNS
SF-295 CNS = tested on: SF-295 CNS
SF-539 CNS = tested on: SF-539 CNS
UACC-257 melanoma = tested on: UACC-257 melanoma
M14 melanoma = tested on: M14 melanoma
HCT-15 colon = tested on: HCT-15 colon
HT29 colon = tested on: HT29 colon
SNB-75 CNS = tested on: SNB-75 CNS
SNB-19 CNS = tested on: SNB-19 CNS
U251 CNS = tested on: U251 CNS
PC-3 prostate = tested on: PC-3 prostate
SK-MEL-5 melanoma = tested on: SK-MEL-5 melanoma
LOX IMVI melanoma = tested on: LOX IMVI melanoma
SK-MEL-28 melanoma = tested on: SK-MEL-28 melanoma

Measured: growth

O=C1c2ccccc2NC(c2cn(-c3ccccc3)nc2-c2cccnc2)N1Cc1ccccc1 (stereo unspecified)
inactive: DU-145 prostate 101% | K-562 leukemia 96.8% | MALME-3M melanoma 119% | MDA-MB-231 breast 94.3% | RXF 393 renal 97.6% | SF-268 CNS 84.8% | SF-295 CNS 92% | SF-539 CNS 95.6% | UACC-257 melanoma 123% | M14 melanoma 106% | HCT-15 colon 84.7% | HT29 colon 84.5% | SNB-75 CNS 92.9% | SNB-19 CNS 109% | U251 CNS 93.6% | PC-3 prostate 76.5% | SK-MEL-5 melanoma 94.2% | LOX IMVI melanoma 80.2% | SK-MEL-28 melanoma 108%

COc1ccc(C2C(C#N)=C(N)Oc3c2sc2c(F)cccc32)cc1 (stereo unspecified)
active: K-562 leukemia 9.11% | RXF 393 renal -8.26% | SF-539 CNS 1.03% | M14 melanoma -15.6% | HT29 colon 7.77% | SNB-75 CNS 3.73%
inactive: DU-145 prostate 17.3% | MALME-3M melanoma 65.4% | MDA-MB-231 breast 41% | SF-268 CNS 42.6% | SF-295 CNS 20.2% | UACC-257 melanoma 64.9% | HCT-15 colon 24.4% | SNB-19 CNS 22.8% | U251 CNS 24.2% | PC-3 prostate 15.7% | SK-MEL-5 melanoma 22.5% | LOX IMVI melanoma 29.9% | SK-MEL-28 melanoma 60.5%

COc1ccc(NC(=S)N/N=C/c2ccccc2SSCCC(=O)OC[C@H]2O[C@H](O)[C@H](O)[C@@H](O)[C@@H]2O)cc1
inactive: DU-145 prostate 83.9% | K-562 leukemia 51.6% | MALME-3M melanoma 72.7% | MDA-MB-231 breast 71.1% | RXF 393 renal 104% | SF-268 CNS 61.1% | SF-295 CNS 59.1% | SF-539 CNS 91.7% | UACC-257 melanoma 98.4% | M14 melanoma 47.8% | HCT-15 colon 71.8% | HT29 colon 102% | SNB-75 CNS 86.3% | SNB-19 CNS 72.2% | U251 CNS 59.5% | PC-3 prostate 59.9% | SK-MEL-5 melanoma 71.7% | LOX IMVI melanoma 59.6% | SK-MEL-28 melanoma 85.3%

Cc1ccc(-c2nn(Cc3cn(-c4cc(C)nc5ccccc45)nn3)c3ncnc(N)c23)cc1
inactive: DU-145 prostate 47.8% | K-562 leukemia 53.2% | MALME-3M melanoma 52.5% | MDA-MB-231 breast 33.1% | RXF 393 renal 27.3% | SF-268 CNS 35.8% | SF-295 CNS 66.5% | SF-539 CNS 74.7% | UACC-257 melanoma 42.5% | M14 melanoma 52.7% | HCT-15 colon 57% | HT29 colon 49.8% | SNB-75 CNS 15.5% | SNB-19 CNS 53.2% | U251 CNS 71.8% | PC-3 prostate 49% | SK-MEL-5 melanoma 40.7% | LOX IMVI melanoma 52.4% | SK-MEL-28 melanoma 68.7%

From PubChem BioAssay (NCI)
